The campaign covered roughly 2,400 compounds. About 360 (15%) were called active.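 How the source made its calls: active means viability falls under 70% at one or more tested concentrations, taken as toxicity; inactive means viability stays over 70% at every dose.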 These entries were drawn from the full list. Measured potencies and affinities stand elsewhere.
Assay: HeLa cell cytotoxicity, dose response, cytotoxicity control for MgcRacGAP inhibitor project (AID 624300)
Conditions: CellTiter-Glo luminescence, 24 h; series mostly up to 100 µM

Compound	outcome
O=C(/C=C\c1ccco1)c1ccc(NC(=O)c2ccco2)cc1	inactive
O=C(O)CCCNC(=O)/C=C/c1ccco1	inactive
CCCN1C(=O)S/C(=C/c2ccc(N3CCOCC3)o2)C1=O	inactive
O=C(O)CCCN1C(=O)/C(=C\c2ccco2)SC1=S	inactive
CCn1c(=S)[nH]c2c(=O)n(C)c(=O)n(C)c21	inactive
COc1cc(/C=N/NC(=O)CCN2CCN(C(c3ccccc3)c3ccccc3)CC2)ccc1O	inactive
COc1ccc2cc(OCC(=O)NNC(=O)Nc3ccc(C(C)=O)cc3)ccc2c1	inactive
COc1cc(/C=N/NC(=O)C(=O)Nc2ccccn2)ccc1O	inactive
O=[N+]([O-])c1cc(Br)c(O)c(C=Nc2ccc(N3CCOCC3)cc2)c1	inactive
CN(C)c1ccc(NS(=O)(=O)c2cc(Cl)ccc2Cl)cc1	inactive
CCOC(=O)N1CCC(N2CCN(S(=O)(=O)c3ccc4ccccc4c3)CC2)CC1	inactive
Nc1ccc2c(c1)Cc1cc(N)c(Br)cc1-2	inactive
COc1cc(-c2cc(-c3ccc(F)cc3)nc(N)c2C#N)ccc1O	inactive
COc1cc(-c2cc(C(=O)O)c3c(OC)c(OC)c(OC)cc3n2)ccc1O	inactive
O=C1CC(c2ccccc2)CC(O)=C1C=Nc1ccc(O)cc1 (stereo not drawn)	inactive
S=c1[nH]nc2sc3ccccc3n12	inactive
Oc1ccc(N2CCN(c3ccnc4cc(Cl)ccc34)CC2)cc1	inactive
O=C(O)c1c2c(nc3ccccc13)/C(=C/c1ccc(O)cc1)CCC2	inactive
COc1cc(/C=N/NC(=O)c2cccc([N+](=O)[O-])c2)ccc1O	inactive
COc1cc(/C=N/NC(=O)CCn2nnc3ccccc32)ccc1O	inactive
COc1cc(/C=N/NC(=O)CNC(=O)c2ccc3c(c2)OCCO3)ccc1O	inactive
COc1ccc(NS(=O)(=O)c2cccc(C(=O)NN=Cc3ccc(O)c(OC)c3)c2)cc1	inactive
COc1cc(/C=N/NC(=O)CN(Cc2ccco2)S(=O)(=O)c2ccccc2)ccc1O	inactive
COc1cc(/C=N/NC(=O)CCc2ccccc2)ccc1O	inactive
COc1cc(/C=N/NC(=O)c2ccccc2)ccc1O	inactive

Compound	outcome
COc1cc(/C=N/NC(=S)Nc2cccc(C(=O)O)c2)ccc1O	inactive
COc1cc(CN2CCC(C(=O)N3CCN(c4ccccc4F)CC3)CC2)ccc1O	inactive
COc1cc(/C=C/C(=O)OCC(=O)Nc2c(C)n(C)n(-c3ccccc3)c2=O)ccc1O	inactive
Oc1ccc(Cl)cc1N=Cc1sc2ccccc2c1Cl	inactive
COCc1cc(C)nc(OCC(=O)N/N=C/c2ccc(O)cc2)c1C#N	inactive
O=C(Cc1cccs1)N/N=C\c1ccc(O)cc1	inactive
COCCNC(=O)COc1ccc(Nc2ccccc2)cc1	inactive
COc1ccc(N2CCN(c3ncccc3C#N)CC2)cc1	inactive
COc1cc(/C=C/C(=O)OCC(=O)NNC(=O)c2cc(Cl)ccc2OC)ccc1O	inactive
C=CCN1C(=O)CSC1=Nc1ccc(O)cc1	inactive
COc1ccc(N2CCN(CC(=O)N3c4ccccc4CC3C)CC2)cc1 (stereo not drawn)	inactive
Cc1[nH]c2ccccc2c1N=Nc1c(C)n(C)n(-c2ccccc2)c1=O	inactive
COc1ccc(NC(=O)c2ccc(NC(=O)CN3CCN(c4ccc(O)cc4)CC3)cc2)cc1	inactive
COc1ccc(NC2CCCN(C(=O)CCc3ccccc3F)C2)cc1 (stereo not drawn)	inactive
COC(=O)CCNCCSc1nnc(-c2ccco2)n1Cc1ccccc1	inactive
CCOC(=O)c1sc(/N=C/c2ccc(O)cc2O)cc1C	inactive
COc1cc(/C=N/NC(=O)c2nc(-c3ccccc3)n(-c3ccccc3)n2)ccc1O	inactive
COc1cc(/C=N/NC(=O)c2ccc(=O)[nH]n2)ccc1O	inactive
COc1ccc(-c2ncc3ccccn23)cc1OC	inactive
COc1cccc(-c2ncc3ccccn23)c1	inactive
CS(=O)(=O)C1=NSC2=NC(=O)/C(=C\c3ccc(OC(=O)c4ccco4)c(Br)c3)C(=N)N21	inactive
CC(=O)Nc1ccc(S(=O)(=O)Nc2nc3ccccc3nc2Nc2ccc(C(=O)O)c(O)c2)cc1	inactive
C[C@@H]1O[C@@H](OC[C@H]2O[C@@H](Oc3cc(O)c4c(=O)cc(-c5ccc(O)c(O)c5)oc4c3)[C@H](O)[C@@H](O)[C@@H]2O)[C@H](O)[C@H](O)[C@H]1O	inactive
CN(C)c1ccc(/C=N/O)cc1	inactive
C=CC[n+]1c(/C=C/c2ccc(OC(C)=O)c(OC)c2)ccc2ccccc21	inactive

Compound	outcome
CC/C(=C\c1ccc(N(C)C)cc1)c1ccncc1	inactive
Nc1cc(Cc2ccccc2)ccc1O	inactive
N#Cc1ccc(OCC(=O)Nc2ccc(N3CCCC3)cc2)cc1	inactive
O=C(Nc1ccc(N2CCCCC2)cc1)c1ccccc1	inactive
COc1cc(N=Nc2ccc(C(=O)N(C)C)cc2)c(C)cc1N	inactive
N#CC1(Nc2ccc3c4c(cccc24)CC3)CCCCC1	inactive
Cc1cnc(NC(=O)C(C)N2CCN(C)CC2)s1 (stereo not drawn)	inactive
O=C(Nc1ccccc1Cl)Oc1ccc(-c2ccccc2)cc1	inactive
Cc1cc(NC(=O)CN2CCC(C)CC2)no1	inactive
COc1ccccc1NS(=O)(=O)c1ccc(C)c(C(=O)N2CCN(c3ccc(O)cc3)CC2)c1	inactive
Cc1ccc(C2C=NN(c3ccccc3)C2=O)cc1 (stereo not drawn)	inactive
C=CCn1c(=O)/c(=C/c2ccc(O)cc2)s/c1=C(/C#N)c1nnc2n1CCCCC2	inactive
COc1ccc(NC2CCCN(C(=O)CCc3scnc3C)C2)cc1 (stereo not drawn)	inactive
COc1cc(N)c2ncccc2c1SC	inactive
COc1cc(N)c2ncccc2c1OC	inactive
COc1ccccc1N1CCN(/N=C/c2ccc(O)cc2O)CC1	inactive
COc1ccc(Br)cc1CN(C)CC(=O)NCCc1ccccc1	inactive
COc1ccc(Br)cc1CNc1ccc(O)cc1	inactive
COc1ccc(CNCc2cccc(OC)c2OC)cc1Br	inactive
COc1ccc(CN2CCN(Cc3ccc(Br)cc3)CC2)c(OC)c1OC	inactive
Oc1ccc(/C=N/NC(=S)NCc2ccco2)cc1	inactive
CCN(CC)c1ccc(/C=N/N2CCOCC2)cc1	inactive
CCNc1nc(NCC)nc(N/N=C/c2ccc(O)c(O)c2)n1	inactive

From PubChem BioAssay AID624300 (Southern Research Specialized Biocontainment Screening …, 2012)
